# Assay results from PubChem BioAssay (NCATS).
# Records with an inconclusive call do not appear. Calls of active or inactive are those of the source. Calls come from the whole dose curve; as a rule, active = well fitted curve in the direction sought with a large enough effect; inconclusive = small, poorly fitted or top-dose-only effect, or another doubt; inactive = no such curve, though single readings can be large; an effect the other way counts as inactive or inconclusive.
# Molecular target: Luciferin 4-monooxygenase (Photinus pyralis) (UniProt P08659)
# Assay: Primary firefly luciferase (FLuc) qHTS assay for identification of artifact compounds. (AID 1845220); note: nearly all actives have a fitted effect of over 60% in size;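 for activity change, negative = inhibition: plate controls were DMSO vehicle for no effect and no enzyme for full effect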
# Settings: purified firefly luciferase, luminescence, 5 min; series mostly up to 54.1 µM; activity change, negative = inhibition: at the top concentration
# Method in brief: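 D-luciferin and ATP (10 uM each, final) in Tris acetate buffer pH 7.6 were incubated with compounds for 15 min at room temperature. The reaction was started with 10 nM Photinus pyralis luciferase and luminescence read after 5 min. Percent inhibition was fitted to a 4-parameter Hill equation.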
SMILES,"activity change, negative = inhibition",outcome
C[C@@H]1O[C@@H](O[C@H]2[C@H](OC(=O)C34CCC5(C)C(=CCC6C7(C)CC(O)C(O[C@@H]8O[C@H](C(=O)O)[C@@H](O)[C@H](O)[C@H]8O)C(C)(C(=O)O)C7CCC65C)C3CC(C)(C)CC4O)O[C@H](C)[C@@H](O)[C@@H]2O)[C@H](O)[C@@H](O[C@@H]2OC[C@](O)(CO)[C@H]2O[C@@H]2O[C@H](CO)[C@@H](O)[C@H](O)[C@H]2O)[C@H]1O (some centres not stated),-0.148% [at 11.6 µM] (inactive),–
CC1(O)CCC2C(C(=O)O)=COC(OC3OC(CO)C(O)C(O)C3OC(=O)/C=C/c3ccc(O)cc3)C21 (configuration not stated),3.71% [at 25.7 µM] (inactive),–
C[C@@H]1O[C@@H](OC[C@H]2O[C@@H](OCCc3ccccc3)[C@H](O)[C@@H](O)[C@@H]2O)[C@H](O)[C@H](O)[C@H]1O,–,inactive [at 25.7 µM]
C[C@@H]1CCC2C(C)(C)[C@H](O)CC[C@]2(C)[C@@]12Cc1c(O)cc3c(c1O2)CN(CCO)C3=O (some centres not stated),–,inactive [at 25.7 µM]
O=C(C1CC1)N1CC[C@@H](Cc2n[nH]c(=O)n2-c2ccc(-c3ccc4occc4c3)cc2)C1,–,inactive [at 25.7 µM]
C=C1CC[C@H]2[C@@](C)(CCC[C@@]2(C)C(=O)O)[C@@H]1CCC(C)CCO (some centres not stated),–,inactive
COc1ccc(C(O[C@@H]2O[C@H](CO)[C@@H](O)[C@H](O)[C@H]2O)C(CO)Oc2ccc(/C=C/CO)cc2OC)cc1O (some centres not stated),–,inactive [at 25.7 µM]
C[C@@H]1C[C@H](O)/C=C/[C@H](O)[C@@H](O)CC(=O)O1,–,inactive
C=C(C)C1CC2(CO)C(=CC1=O)CCC(O)C2C (configuration not stated),1.55% (inactive),–
C[C@@H]1O[C@@H](O[C@@H]2[C@@H](O)[C@H](O[C@@H]3[C@@H](O)[C@@H](O)[C@H](O[C@H]4[C@H](OC(=O)[C@]56CCC(C)(C)C[C@H]5C5=CCC7[C@@]8(C)C[C@H](O)[C@H](O[C@@H]9O[C@@H](C)[C@H](O)[C@@H](O)[C@H]9O)[C@@](C)(CO)C8CC[C@@]7(C)[C@]5(C)C[C@H]6O)O[C@H](C)[C@H](O)[C@@H]4O)O[C@H]3C)OC[C@H]2O)[C@H](O)[C@H](O)[C@H]1O (some centres not stated),–,inactive [at 11.6 µM]
C=C1CCC2C(C)(C)C(O)CCC2(C)C1CCC(C)CCOC(=O)CCC(=O)O (configuration not stated),4.56% [at 25.7 µM] (inactive),–
OCc1ccccc1O[C@@H]1O[C@H](CO)[C@@H](O)[C@H](O)[C@H]1O,-0.146% (inactive),–
COc1cc(CC(COC2OC(CO)C(O)C(O)C2O)c2cc(/C=C/CO)cc(OC)c2O)ccc1O (configuration not stated),2.86% [at 25.7 µM] (inactive),–
CC(/C=C/C1(O)C2(C)COC1(C)CC(=O)C2)O[C@@H]1O[C@H](CO)[C@@H](O)[C@H](O)[C@H]1O (some centres not stated),3.4% [at 25.7 µM] (inactive),–
CN1C(=O)c2ccccc2-n2c(nc3ccccc3c2=O)[C@@]12O[C@H]2c1ccccc1,3.82% (inactive),–
CC1OC(OC2C(C)OC(OC3C(OC(=O)/C=C/c4ccc(O)cc4)C(CO)OC(OC4(COC(=O)/C=C/c5ccc(O)cc5)OC(CO)C(O)C4O)C3OC3OCC(O)(CO)C3O)C(O)C2O)C(O)C(O)C1O (configuration not stated),-0.562% [at 11.6 µM] (inactive),–
N[C@@H](CC(=O)N1CCn2c(nnc2C(F)(F)F)C1)Cc1[nH]nc2c(F)c(F)ccc12,0.716% (inactive),–
COC(=O)C1=CO[C@@H](O[C@@H]2O[C@H](CO)[C@@H](O)[C@H](O)[C@H]2O)[C@@H]2[C@@H](C)[C@@H](O)C[C@H]12,1.92% (inactive),–
CCn1cc(C2=NOC(C(=O)Nc3c(C)n(C)n(-c4ccccc4)c3=O)C2)c(C)n1 (configuration not stated),–,inactive
CCC(NC(=O)CC(NC(=O)C(CO)NC(=O)C(CC)NC(=O)c1ccc[nH]1)c1ccccc1)C(=O)O (configuration not stated),0.21% [at 25.7 µM] (inactive),–
CC(C)=CCCC1(C)Oc2cc3c(c4c2C2C(O4)C(C)(O)CCC21)CN(C(CCC(=O)O)C(=O)O)C3=O (configuration not stated),–,inactive [at 25.7 µM]
O=S(=O)(Nc1ccc(C(O)(C(F)(F)F)C(F)(F)F)cc1)c1cccs1,2.12% (inactive),–

# Tested on: not listed separately
# Assay: Primary fluorescence-based thiol-reactive (MSTI) qHTS assay for identification of artifact compounds. (AID 1845221); note: nearly all actives have a fitted effect of over 65% in size; note: potency is the fitted concentration of half-maximal effect;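 for activity change, negative = thiol reactive: thiol-reactive compounds lower the probe fluorescence signal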
# Settings: MSTI thiol-reactivity probe, 1 h; series mostly up to 53.8 µM; activity change, negative = thiol reactive: at the top concentration
# Method in brief: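 Thiol-reactive compounds detected by quenching of 4 uM MSTI fluorescence (525/598 nm) after 1 h room-temperature dark incubation in PBS pH 7.4, 2% DMSO. qHTS titration; percent inhibition Hill-fitted against Acetyl-MSTI/MSTI controls.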
SMILES,"activity change, negative = thiol reactive",Potency
CCCC(N[C@@H](C)C(=O)N1[C@H](C(=O)O)C[C@@H]2CCCC[C@@H]21)C(=O)OCC (some centres not stated),-13.9% (inactive),–
O=C(O)CCc1cccc(O[C@@H]2O[C@H](CO)[C@@H](O)[C@H](O)[C@H]2O)c1O,–,8.26 µM (active)
CCOC(=O)c1ccnc(CNCC(=O)N(CC)CCN(C)C)c1,6.53% (inactive),–
CC(=O)O[C@@H]1[C@H](O[C@@H]2OC[C@](O)(CO)[C@H]2O)[C@@H](O[C@@H]2O[C@@H](C)[C@H](O)[C@@H](O)[C@H]2O)[C@H](OC(=O)[C@]23CCC(C)(C)C[C@H]2C2=CCC4[C@@]5(C)C[C@H](O)[C@H](O[C@@H]6O[C@H](C(=O)O)[C@@H](O)[C@H](O)[C@H]6O)[C@@](C)(C(=O)O)C5CC[C@@]4(C)[C@]2(C)CC3)O[C@@H]1C (some centres not stated),279% [at 11.5 µM] (inactive),–
CC1(C)OC(=O)C(OCC2CC2)=C1c1ccc(S(C)(=O)=O)cc1,12.6% (inactive),–
